Most compounds without a hit are left out; they make up all but 5.9% or so of the library.
KB-V1 MDR tox: KB-V1 MDR subline cytotoxicity; KB-V1 MDR cells viability, CellTiter-Glo, 72 h; Potency, µM (doses to about 46.1 µM), actives largely listed as cytotoxic; actives 3.4% (n = 400,000); further: on the % scale 0 is the no-effect control and ±100 the full control effect; nearly all actives have a fitted effect of over 60% in size
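Readout: CellTiter-Glo luminescence, 10 min after addition. Cells: KB-V1 MDR subline, 72 h at 37 degrees C with compound. Analysis: corrected, normalized data fitted to concentration-effect curves.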
S2 tox: viability counter-screen for ATXN expression inhibitors | Potency, µM (series often up to 56.7 µM), most hits filed as cytotoxic | actives 0.49% (n = 400,000) | S2 cells (HEK-293 line with an ATXN2-luciferase reporter) viability, CellTiter-Fluor protease fluorescence, 24 h; further: nearly all actives have a fitted effect of over 40% in size
HepG2 viability: HepG2 cytotoxicity, counter-screen for TGF-b inhibitors; HepG2 CAGA-GFP viability, ATP luminescence, 18 h; Potency, µM (doses to about 46.1 µM), inactives show at the highest dose activity change, negative = cytotoxicity, actives largely listed as cytotoxic; actives 0.76% (n = 410,000); AID 588856
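CellTiter-Glo luminescence gave cytotoxicity after 18 hours at 37 degrees C. The cells were HepG2 CAGA-GFP in 1% FBS DMEM, stimulated with 500 pg/mL TGF-beta after compound addition. %Activity was normalised to no-cell wells (complete cell-killing) and DMSO (no toxicity), and curves were fitted and classified.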
KB-3-1 tox: KB-3-1 parental cell cytotoxicity | KB-3-1 viability, CellTiter-Glo ATP luminescence, 72 h | Potency, µM (titrated, usually from 46.1 µM), hits mostly cytotoxic | actives 1.4% (n = 400,000) | AID 1347075; further: on the % scale 0 is the no-effect control and ±100 the full control effect; nearly all actives have a fitted effect of over 60% in size
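Parental KB-3-1 viability, qHTS format: 72 h compound exposure, 37 °C; CellTiter-Glo; media-only wells and DMSO plates as controls; concentration-effect fits on corrected data.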
ATXN2 expr inh: inhibitors of ATXN2 expression. AID 1745845. Potency, µM (highest dose often 57 µM), for inactives: at the top dose activity change, negative = inhibition, actives largely listed as inhibitors. HEK-293 ATXN2-luciferase reporter, luminescence, 24 h. actives 0.72% (n = 360,000); further: on the % scale 0 is the no-effect control and ±100 the full control effect; nearly all actives have a fitted effect of over 55% in size
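qHTS (up to 57 uM final) was run with 24 h compound exposure of reporter cells at 37 °C. Each well was multiplexed: SteadyGlo luminescence measured ATXN2-luciferase expression after a fluorogenic Gly-Phe-AFC viability readout (25 uM final).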
TGFb inhibitor: inhibitors of TGF-b signaling. HepG2 CAGA-GFP TGF-b/SMAD3 reporter, GFP fluorescence, 18 h; TGF-beta stimulated, 500 pg/mL final. actives 1.2% (n = 410,000). AID 588855. Potency, µM (series often up to 46.1 µM), for inactives: at the highest dose activity, negative = inhibition, hits mostly inhibitors; further: on the % scale 0 is the no-effect control and ±100 the full control effect; nearly all actives have a fitted effect of over 65% in size
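Read-out: total well GFP (ex488/em500-530) summed from mean per-cell fluorescence. Cells: HEPG2 CAGA-GFP, 1% FBS DMEM, 18 h at 37 degrees C with 500 pg/mL final TGF-beta. Unstimulated wells served as the full-inhibition control; stimulated DMSO wells = 0%.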
* hit, by the source's call; i = inactive; u = inconclusive; x = no result shown; ! = not active in a repeat. The call rests on the fitted dose curve; in most records, active means well fitted curve in the direction sought with a large enough effect; inconclusive means small, poorly fitted or top-dose-only effect, or another doubt; inactive means no such curve, though single readings can be large; an effect the other way counts as inactive or inconclusive. Potency means the concentration at half of the fitted maximal effect.

SMILES	KB-V1 MDR tox	S2 tox	HepG2 viability	KB-3-1 tox	ATXN2 expr inh	TGFb inhibitor
CCOc1ccc(C(C(=O)NCC2CCCO2)N(CCc2cccc(C)c2)C(=O)c2snc(C(N)=O)c2N)cc1 (stereo not given)	21µM*	i	-7%	u	-2%	9%
Cc1cc(C)n(CC(=O)N/N=C/c2ccc([N+](=O)[O-])s2)n1	u	i	-84%	u	u	u
O=C(Nc1ccncc1)c1ccc(-c2ccccc2)cc1	i	u	-21%	23µM*	x	-33%
O=S(=O)(Nc1ccc(N=Nc2ccccc2)cc1)c1ccccc1	3.3µM*	u	-37%	i	u	u
Cc1cccc(Cn2cc3c(=O)n(CC(=O)Nc4c(C)cccc4C)nc-3c3cc(F)ccc32)c1	i	i	3%	i	7%	-5%
Cc1ccccc1Cc1c(C)nc2c(C(=O)NCc3ccc4c(c3)OCO4)cnn2c1C	18µM*	i	-1%	i	-17%	-2%
COc1cccc(NC(=O)CN(C)C(=O)c2ccc3ccccc3c2)c1	21µM*	i	-3%	i	4%	24%
CCc1ccccc1NC(=O)Cc1c(C(=O)O)[nH]c2ccc(Cl)cc12	i	i	0%	i	-6%	10%
O=P(Cc1ccccc1)(Cc1ccccc1)c1ccccc1	18µM*	i	-6%	i	4%	-1%
CCCCC/C=C\CCC(=O)N[C@H]1[C@H](Oc2c3cc4cc2Oc2ccc(cc2Cl)[C@@H](O[C@@H]2O[C@H](CO)[C@@H](O)[C@H](O)[C@H]2NC(C)=O)[C@@H]2NC(=O)[C@H](NC(=O)[C@@H]4NC(=O)[C@H]4NC(=O)[C@@H](Cc5ccc(c(Cl)c5)O3)NC(=O)[C@H](N)c3ccc(O)c(c3)Oc3cc(O)cc4c3)c3ccc(O)c(c3)-c3c(O[C@H]4O[C@H](CO)[C@@H](O)[C@H](O)[C@@H]4O)cc(O)cc3[C@@H](C(=O)O)NC2=O)O[C@H](CO)[C@@H](O)[C@@H]1O	x	i	x	x	x	x
O=C(NCC1Cc2cccc(-c3ncccn3)c2O1)C1CCCO1 (stereo not given)	x	i	x	x	x	x
CCCNC(=O)c1cc(C2CCCN(C(=O)c3cc(F)ccc3C)C2)on1 (stereo not given)	i	i	-60%	i	4%	u
Cc1ccc(C(NC(=O)C2CCN(Cc3ccc(Cl)c(Cl)c3)CC2)c2ccccn2)cc1 (stereo not given)	u	i	1%	u	u	-17%
Cc1cc(C)c(NC(=O)C2CCN(C(=O)N3CCOc4ccccc43)CC2)c(C)c1	i	x	-27%	i	x	u
CC(=O)NCCCNC(=S)NCCCN(Cc1ccc(Cl)cc1)c1ccc(Br)cn1	i	u	13µM*!	i	u	16µM*
CC(Oc1ccc(F)cc1)C(=O)N1CCC(c2nc3ccccc3s2)CC1 (stereo not given)	8.2µM*	u	13µM*	i	u	u
O=C(Nc1cccc(-c2nc3ccccc3[nH]2)c1)c1cccc(NC(=O)c2ccco2)c1	i	32µM*	-111%	u	u	u
COc1cc(NC(=O)CCc2nc3cccnc3n2Cc2cccs2)cc(OC)c1OC	i	i	-16%	i	-4%	u
Cc1ccc(-n2c(SCC(=O)Nc3cccc(Cl)c3)nc3n[nH]c(C)c3c2=N)cc1	x	x	13µM*	x	x	1.8µM*
CCOC(=O)c1c(NC(=O)c2cc(-c3ccc(Br)cc3)on2)sc(C)c1C	x	x	0%	x	x	0%
CC(C)CNc1ncnc2oc(-c3ccco3)c(-c3ccco3)c12	u	x	-28%	u	x	u
O=[N+]([O-])c1cc([N+](=O)[O-])c2cc3ccccc3nc2c1	i	u	-2%	3.7µM*	18%	u
CCOc1ccccc1NC(=O)CN1C(=O)COc2ccc(S(=O)(=O)N3CCCCCC3)cc21	x	x	-7%	x	x	-28%
COc1ccc(N2CCN(C(=O)CSc3nnnn3-c3ccc4c(c3)OCCO4)CC2)cc1	21µM*	i	2%	i	0%	-4%
NC(=O)CC(NC(=O)c1ccc(Br)cc1)c1ccc(N2CCN(c3ccccc3)CC2)c([N+](=O)[O-])c1 (stereo not given)	i	i	-17%	i	-14%	u
SMILES	KB-V1 MDR tox	S2 tox	HepG2 viability	KB-3-1 tox	ATXN2 expr inh	TGFb inhibitor
COc1ccc(NC(=S)Nc2ccc3nsnc3c2)cc1	18µM*	x	-13%	i	9%	u
CCCCn1nc(C(=O)N(C)CC(=O)Nc2ccc(F)c(F)c2F)ccc1=O	15µM*	i	-10%	i	-1%	-6%
C/C(=N/NS(=O)(=O)c1ccc(C)cc1C)c1c[nH]c2ccccc12	i	i	-25%	i	-18%	18µM*
CN(/N=C/c1ccc(O)cc1O)c1ncc(C(F)(F)F)cc1Cl	i	u	13µM*	i	-28%	u
O=C(c1ccccn1)N1CCN(c2ccc(C(F)(F)F)cn2)CC1	16µM*	i	-30%	i	-10%	-2%
Cc1ccc(C)c(CN2C(=O)C(O)(c3c[nH]c4ccccc34)c3ccccc32)c1 (stereo not given)	i	i	-103%	u	u	u
CCOc1ccccc1NC(=O)C(OC(=O)c1ccc(N(C)C)cc1)c1ccccc1 (stereo not given)	9.2µM*	i	-12%	i	3%	0%
O=C(NCc1cccs1)C1CCCN1S(=O)(=O)c1ccccc1F (stereo not given)	12µM*	u	-2%	i	-10%	3%
O=C(NCC(c1cccs1)N1CCOCC1)c1cn(-c2ccccc2)nc1-c1ccccc1 (stereo not given)	23µM*	i	-35%	i	-8%	-10%
CNC(=O)c1c(-c2ccc(F)cc2)oc2cc(N(CCO)S(C)(=O)=O)c(C3CC3)cc12	x	x	x	x	-19%	x
Cc1cn2c(=O)c(S(=O)(=O)NC(C)c3ccccc3)c(C)nc2s1 (stereo not given)	i	x	-8%	i	x	8%
Cc1nc2ccc(-c3nc4ccccc4[nH]3)cc2[nH]1	i	i	-35%	i	-29%	-2%
CSc1ncccc1C(=O)N1CCOc2ccc(C(C)(O)CCn3cccn3)cc2C1 (stereo not given)	x	i	x	x	x	x
COc1cccc(-n2c(SCC(=O)Nc3cc(C)on3)nc3ccccc3c2=O)c1	i	u	-21%	i	-12%	1%
CC(C)C(C)C=CC(C)C1CCC2C3=CC=C4CC(O)CCC4(C)C3CCC21C (stereo not given)	x	x	x	x	4%	x
CC1(C(=O)Nc2ccc3c(c2)OCO3)CCN1Cc1cccc2c1OCO2 (stereo not given)	u	u	4%	u	-24%	-8%
